High-throughput results: PubChem BioAssay, several laboratories
Compounds with a hit are over-represented: about 2.2% of the library has one in this group of screens.
APP 5UTR inh – APP translation inhibition; SH-SY5Y APP 5'UTR-luciferase reporter, luminescence; inhibition, % at 2 µM; 190,000 compounds, 0.82% hits; AID 1285;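 active = inhibition above a set limit, derived from the sample mean plus 3 SD, cut at about 45% in these data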
BaF3 parental – reduces parental Ba/F3 cell viability, JAK2V617F counter-screen; CellTiter-Glo ATP luminescence; inhibition, % at 5.6 µM; 220,000 compounds, 1.1% hits;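 active = inhibition above a per-campaign cutoff, the mean inhibition of all tested compounds plus 3 SD, cut at about 27% in these data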
KLF5 inhibitor – inhibitors of KLF5 expression. DLD-1 KLF5 promoter-luciferase reporter, luminescence. 290,000 compounds, 0.23% hits. inhibition, % at 5 µM;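 active = inhibition above a per-plate limit of that plate's mean compound inhibition plus 3 SD, cut at about 60% in these data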;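 also: higher means less KLF5 promoter-driven luciferase light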
IEC-6 tox – counter-screen for KLF5 inhibitors: cytotoxicity in IEC-6 cells | IEC-6 cytotoxicity, luminescence viability | inhibition, % at 5 µM | 290,000 compounds, 0.78% hits | AID 1825; in the data active = inhibition above about 22%
aSyn 5UTR inh – 5' untranslated region of α-synuclein, MLPCN primary screen | 300,000 compounds, 0.82% hits | AID 1813 | inhibition, % (tested at 7.5 µM) | alpha-synuclein 5'UTR reporter, inhibitor activity; in the data active = inhibition above about 60%;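 also: H4 neuroglioblastoma cells stably carrying SNCA 5'UTR luciferase fusion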
Ba/F3 V617F tox – loss of viability in JAK2V617F-driven Ba/F3 cells | Ba/F3 EpoR-JAK2V617F viability, ATP luminescence | inhibition, % at 5.6 µM | 220,000 compounds, 1.1% hits | AID 1446;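 active = inhibition above the campaign mean plus 3 SD over all tested compounds, cut at about 24% in these data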;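 also: cytokine-independent growth of Ba/F3 cells driven by EpoR plus mutant JAK2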
Numbers stand for hits; 0 = inactive; ? = inconclusive; - = no result given.

SMILES	APP 5UTR inh	BaF3 parental	KLF5 inhibitor	IEC-6 tox	aSyn 5UTR inh	Ba/F3 V617F tox
CCC(=O)Nc1cccc(-c2cnc3ccccc3n2)c1	0	0	0	0	0	0
COc1ccccc1-n1cnc2cc(NCc3cccs3)ccc21	93	73	0	82	?	73
CCOc1ccc(-n2c(-c3ccccc3)c[n+]3c2CCC3)cc1	0	68.4	0	0	0	79.0
CC(=O)NC1=NN(C(C)=O)C(C)(c2ccc3ccccc3c2)S1 (stereo unspecified)	0	0	0	0	0	0
Cc1ccc(C(=O)Nc2ccc3c(c2)OCCO3)cc1	-	-	0	0	89.0	-
COC(=O)c1[nH]c(C)c(/C(O)=C2\C(=O)C(=O)N(CCN3CCOCC3)C2c2cccs2)c1C (stereo unspecified)	-	-	-	-	0	-
CC(C)(C)SCCNS(=O)(=O)c1ccc2ccccc2c1	0	0	0	0	0	0
Cc1c(C)c2ccc(OCC(=O)Nc3nccs3)cc2oc1=O	-	-	0	0	66	-
CNS(=O)(=O)c1cccc(C(=O)Nc2cccc(Cl)c2)c1	48	0	0	0	0	0
CC1CCCN(Cc2ccc(OCc3ccccc3)cc2)C1 (stereo unspecified)	-	-	0	0	0	-
NS(=O)(=O)c1ccc(CCNc2ncnc3sccc23)cc1	0	43	0	0	0	33
CC(Cc1nnc(N)s1)c1ccccc1 (stereo unspecified)	-	-	0	0	0	-
O=C(/C=C/Nc1ccc(S(=O)(=O)Nc2cnc3ccccc3n2)cc1)c1ccccc1	-	51.8	0	0	0	0
CC(=O)OCc1nc2sc(C)c(C)c2c(=O)[nH]1	59.0	0	0	0	0	0
Cc1cccc(NC(=O)c2ccccc2O)c1C	0	0	0	0	0	0
COc1ccc2c(c1OC)C(=O)OC2Nc1nc(-c2ccc([N+](=O)[O-])cc2)cs1 (stereo unspecified)	-	0	0	0	0	0
O=C(CCl)N(c1ccccc1)C1CCCCC1	0	0	0	0	110	0
COc1ccc(-c2cc(C(=O)NN)[nH]n2)cc1OC	73	0	0	0	0	0
O=c1c2ccccc2sc2ccc(C#CC3(O)CCCCC3)cc12	-	-	-	-	103.8	-
CCCCn1c(N)c(N(CCOC)C(=O)COC(=O)COc2ccccc2C#N)c(=O)[nH]c1=O	-	-	-	-	0	-
C=C(C)CSc1nc2ccccc2[nH]1	0	88.8	0	0	0	0
OC(COc1ccc(CNCCc2ccc(C(F)(F)F)cc2)cc1)CN1CCCCC1 (stereo unspecified)	0	103	0	99	82	102
COc1ccc(/C=C2/SC(=S)N(CCC(=O)O)C2=O)cc1	50	0	0	0	98	0
CC1(C)NC(=O)N(CCCCOc2ccc(Cl)cc2C=O)C1=O	0	76	0	0	0	71
CC12C(=O)N(c3cccc(OC(=O)c4ccco4)c3)C(=O)C1C1c3ccccc3C2c2ccccc21 (stereo unspecified)	51.6	0	0	0	0	0
SMILES	APP 5UTR inh	BaF3 parental	KLF5 inhibitor	IEC-6 tox	aSyn 5UTR inh	Ba/F3 V617F tox
O=C1c2ccccc2S(=O)(=O)c2cc(N3CCOCC3)ccc21	-	-	-	-	76.4	-
O=C(NCc1cccnc1)NC1(C(F)(F)F)Oc2ccc(Cl)cc2O1 (stereo unspecified)	0	38.6	0	0	0	52.1
O=C(NC1CCN(Cc2ccc(Cl)cc2Cl)CC1)c1ccccc1	-	-	0	0	0	-
CCCCOc1ccc(NC(=O)C(=O)NCCCn2ccnc2)cc1	0	0	0	0	66	0
COc1ccccc1C(=O)NC(=S)/C=C1/N(C)c2ccccc2C1(C)C	0	37.1	0	0	0	37.2
O=C(C1=NN[C@@H]2C(=O)N(c3cccc(C(F)(F)F)c3)C(=O)[C@H]12)c1cnccn1	-	0	0	0	0	0
CC(=O)Nc1ccc(S(=O)(=O)N2CCN(CC(=O)N3CCOCC3)CC2)cc1	-	0	0	0	0	0
Cc1ccc(S(=O)(=O)Nc2cc(-c3nn(C)c(=O)c4ccccc34)ccc2N2CCOCC2)cc1	0	0	0	0	78	0
COc1ccc(-c2csc(Nc3ccc(S(N)(=O)=O)cc3)n2)cc1OC	0	0	0	0	61.7	0
O=C(Cc1cccc2ccccc12)NCCc1ccccc1	-	-	0	0	0	-
CCCCOc1ncnc2c1[nH]c1ccccc12	0	34.9	0	0	0	0
Cc1cc(S(=O)(=O)c2ccc([N+](=O)[O-])cn2)ccc1Br	-	-	-	-	0	-
Cc1ccc(O)c(/C=N/NC(=O)C2=NNC(c3ccccc3)(c3ccccc3)C2)c1	78	0	0	0	-	0
CSc1cnc2c(N)nc(N(C)C)nc2n1	0	0	0	0	0	0
CCOCCCNC(=O)c1ccc2c(c1)N=C(CC)c1cc(Br)ccc1S2	94	95	74	93	88	92
CSc1cccc(NC(=O)C(=O)NCc2ccccc2)c1	-	0	0	0	0	0
CC(=O)Nc1ccc(NC(=O)CSc2nc(N)c(NC(=O)c3ccco3)c(=O)[nH]2)cc1	-	-	0	0	0	-
Oc1ccc(N=Nc2ccc3c(c2)OCCO3)c(O)c1	-	0	0	0	62.1	0
O=C(N/N=C/c1c[nH]c2ccccc12)c1cc(-c2ccc(-c3ccccc3)cc2)n[nH]1	0	0	0	0	0	0
CC1(C)C2CCC1(C)C(OC(=O)c1ccccc1C(=O)O)C2 (stereo unspecified)	-	0	0	0	0	0
COc1ccc(C(=O)NC2CC3CCCC(C2)N3CC(C)C)cc1 (stereo unspecified)	-	-	0	0	0	-
COc1cccc2nc3cc(C)c(C)cc3nc12	-	29.0	0	0	0	29.2
O=C1C2C3C=CC(CO)(O3)C2C(=O)N1c1ccccc1-c1ccccc1 (stereo unspecified)	70.5	0	0	0	-	0
O=C(O)/C=C/C(=O)Nc1ccc(OC(F)(F)F)cc1Br	-	0	0	0	0	0
COc1ccc(OC)c(Nc2cc(C)c3ccccc3n2)c1	-	-	65	0	0	-
SMILES	APP 5UTR inh	BaF3 parental	KLF5 inhibitor	IEC-6 tox	aSyn 5UTR inh	Ba/F3 V617F tox
CCN(CC)S(=O)(=O)c1ccc(N2CCOCC2)c(NCC(=O)Nc2ccc(F)cc2)c1	0	0	0	0	0	0
CSCC(=O)NC1CCCc2c1cnn2-c1cc(F)cc(F)c1 (stereo unspecified)	-	-	0	0	0	-
Cc1cccc(OCc2n(CC(=O)OC3CC(C)CCC3C(C)C)c3ccccc3[n+]2C)c1 (stereo unspecified)	0	88	0	0	?	101
CC(=O)c1cccc(S(=O)(=O)NCCC(=O)O)c1	0	34	0	0	0	0
Cn1c(/C=C/c2ccccc2)nc2ccccc21	0	0	0	0	0	0
CN1CCN(c2ccc(NC(=O)N3CCc4ccccc43)cc2)CC1	-	-	0	0	69.6	-
Cc1ccccc1C(=O)N(C)c1ccccc1C(=O)NCc1ccccc1	-	-	0	0	0	-
CC(NC(=O)c1cccs1)c1ccc(Br)cc1 (stereo unspecified)	-	-	-	-	0	-
CCOc1ccc(C(=O)CSCCC(=O)O)cc1	0	0	0	0	68	0
CCn1ncc(Br)c1C(=O)Nc1ccc(F)c([N+](=O)[O-])c1	0	0	0	25	0	0
CCCNC(=O)COC(=O)c1ccccc1C(=O)c1ccc(Cl)c([N+](=O)[O-])c1	0	0	0	0	0	0
Cc1nc([N+](=O)[O-])c(Br)n1CC(=O)c1ccc(F)cc1	0	0	0	0	-	37
